# Results as given in ChEMBL document CHEMBL3988442, “University of Dundee, Small-Polar-MMV Screening Library” (2021).
# For part of these data: Potency and affinity values are given separately.
# Experiments:
# Design in all cases: scale not given: direction of the effect not stated beside the values
# [1] = target: Protein translocase subunit SecA (Escherichia coli (strain K12)) (UniProt P10408); test: Assay to Identify E. coli SecA ATPase Inhibitors; assay type: functional; conditions: 30 µM
# [2] = target: T1, Ubiquitin-activating enzyme e1, putative (Leishmania donovani (strain BPK282A1)) (UniProt E9BSI1); test: Leishmania donovani Ubiquitin Activating Enzyme (LdE1); assay type: functional; conditions: 30 µM
# T1 sequence (whole entry): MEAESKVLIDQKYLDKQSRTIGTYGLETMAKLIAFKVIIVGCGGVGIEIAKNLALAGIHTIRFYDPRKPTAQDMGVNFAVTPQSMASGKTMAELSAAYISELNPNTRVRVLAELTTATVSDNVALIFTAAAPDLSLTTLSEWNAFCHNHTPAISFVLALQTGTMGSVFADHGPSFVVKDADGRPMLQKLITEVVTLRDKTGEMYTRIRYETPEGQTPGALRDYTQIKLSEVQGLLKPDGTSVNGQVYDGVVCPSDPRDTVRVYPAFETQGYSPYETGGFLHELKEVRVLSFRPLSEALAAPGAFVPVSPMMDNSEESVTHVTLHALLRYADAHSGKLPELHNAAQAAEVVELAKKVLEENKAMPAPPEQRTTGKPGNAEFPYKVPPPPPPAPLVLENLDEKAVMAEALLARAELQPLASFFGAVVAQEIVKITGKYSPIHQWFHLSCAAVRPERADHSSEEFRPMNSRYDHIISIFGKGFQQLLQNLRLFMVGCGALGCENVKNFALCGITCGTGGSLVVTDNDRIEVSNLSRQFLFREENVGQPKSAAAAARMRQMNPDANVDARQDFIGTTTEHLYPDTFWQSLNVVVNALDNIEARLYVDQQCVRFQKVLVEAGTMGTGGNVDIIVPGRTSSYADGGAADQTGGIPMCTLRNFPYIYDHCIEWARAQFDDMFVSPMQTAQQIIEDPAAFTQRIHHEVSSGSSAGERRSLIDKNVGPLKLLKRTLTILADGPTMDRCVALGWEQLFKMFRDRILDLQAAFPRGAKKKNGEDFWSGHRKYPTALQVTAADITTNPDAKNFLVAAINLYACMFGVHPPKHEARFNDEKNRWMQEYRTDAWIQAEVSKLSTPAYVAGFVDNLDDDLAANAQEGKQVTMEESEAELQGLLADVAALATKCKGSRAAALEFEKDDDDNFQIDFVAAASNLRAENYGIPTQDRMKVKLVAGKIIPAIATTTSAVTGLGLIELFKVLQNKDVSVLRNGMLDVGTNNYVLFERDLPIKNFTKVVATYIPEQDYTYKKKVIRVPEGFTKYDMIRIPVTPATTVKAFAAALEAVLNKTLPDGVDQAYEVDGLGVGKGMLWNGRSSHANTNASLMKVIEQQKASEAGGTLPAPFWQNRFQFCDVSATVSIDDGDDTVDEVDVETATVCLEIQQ
# [3] = target: AMP-activated protein kinase, AMPK (Homo sapiens) (UniProt P54646+O43741+P54619+Q9UGJ0+Q9Y478+Q13131+Q9UGI9); test: AMP-dependent Kinase enzyme assay. An in vitro enzyme assay that detects ADP turnover that is directly proportional to AMPK activity. This uses naive AMPK that is activated during the assay with MK-8722; assay type: functional; conditions: 30 µM
# [4] = target: Sialic acid-binding Ig-like lectin 9 (Homo sapiens) (UniProt Q9Y336); test: Hs-Siglec9 ALPHAscreen SOP 20170721; conditions: 10 µM
# Trypanosoma cruzi = test: Trypanosoma cruzi phosphomannomutase and mannose-1-phosphate guanylyltransferase assay; assay type: functional; conditions: 10 µM
# [5] = target: T2, Arginase-2, mitochondrial (Homo sapiens) (UniProt P78540); test: in vitro enzyme assay to detect the production of urea directly proportional to the activity of Arginase II; assay type: functional; conditions: 33.3 µM; further: in the data most compounds retested in dose-response had high values
# T2 sequence (whole entry): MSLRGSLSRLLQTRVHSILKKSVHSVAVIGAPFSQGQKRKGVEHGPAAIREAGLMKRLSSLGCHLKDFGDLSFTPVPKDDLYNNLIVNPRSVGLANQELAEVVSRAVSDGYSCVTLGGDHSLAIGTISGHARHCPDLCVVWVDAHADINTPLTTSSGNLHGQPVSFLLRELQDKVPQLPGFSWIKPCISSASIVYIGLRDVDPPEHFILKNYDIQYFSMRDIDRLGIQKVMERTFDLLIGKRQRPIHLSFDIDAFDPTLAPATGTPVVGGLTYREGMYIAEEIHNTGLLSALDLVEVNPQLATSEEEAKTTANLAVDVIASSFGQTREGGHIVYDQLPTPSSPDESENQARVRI
# [6] = target: T3, Proteasome subunit beta (Trypanosoma cruzi) (UniProt O96673); test: Trypanosoma cruzi proteasome chymotrypsin-like activity (TcProtChymo) assay.; further: in the data most compounds retested in dose-response had high values; assay type: functional; conditions: 9.37 µM
# T3 sequence (whole entry): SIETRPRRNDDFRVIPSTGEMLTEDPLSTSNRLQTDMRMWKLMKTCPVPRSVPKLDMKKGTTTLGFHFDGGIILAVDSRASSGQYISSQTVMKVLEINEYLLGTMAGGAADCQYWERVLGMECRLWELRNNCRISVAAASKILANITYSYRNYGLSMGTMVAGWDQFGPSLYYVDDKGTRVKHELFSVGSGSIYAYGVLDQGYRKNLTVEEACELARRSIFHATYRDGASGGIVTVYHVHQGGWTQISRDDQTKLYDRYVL
# Homo sapiens = species: Homo sapiens; test: To identify inhibition of the IFN signalling (Jak-Stat) pathway via expression of an eGFP reporter gene under the control of an IFN-stimulated response element (ISRE) containing MxA promoter.; assay type: functional; conditions: 30 µM
# [7] = target: T4, Tyrosyl-tRNA synthetase, putative (Trypanosoma cruzi (strain CL Brener)) (UniProt Q4DSP6); test: Trypanosoma cruzi tyrosyl tRNA synthetase (TcYRS) _High Tyrosine SOP; assay type: functional; conditions: 30 µM; further: in the data most compounds retested in dose-response had high values
# T4 sequence (whole entry): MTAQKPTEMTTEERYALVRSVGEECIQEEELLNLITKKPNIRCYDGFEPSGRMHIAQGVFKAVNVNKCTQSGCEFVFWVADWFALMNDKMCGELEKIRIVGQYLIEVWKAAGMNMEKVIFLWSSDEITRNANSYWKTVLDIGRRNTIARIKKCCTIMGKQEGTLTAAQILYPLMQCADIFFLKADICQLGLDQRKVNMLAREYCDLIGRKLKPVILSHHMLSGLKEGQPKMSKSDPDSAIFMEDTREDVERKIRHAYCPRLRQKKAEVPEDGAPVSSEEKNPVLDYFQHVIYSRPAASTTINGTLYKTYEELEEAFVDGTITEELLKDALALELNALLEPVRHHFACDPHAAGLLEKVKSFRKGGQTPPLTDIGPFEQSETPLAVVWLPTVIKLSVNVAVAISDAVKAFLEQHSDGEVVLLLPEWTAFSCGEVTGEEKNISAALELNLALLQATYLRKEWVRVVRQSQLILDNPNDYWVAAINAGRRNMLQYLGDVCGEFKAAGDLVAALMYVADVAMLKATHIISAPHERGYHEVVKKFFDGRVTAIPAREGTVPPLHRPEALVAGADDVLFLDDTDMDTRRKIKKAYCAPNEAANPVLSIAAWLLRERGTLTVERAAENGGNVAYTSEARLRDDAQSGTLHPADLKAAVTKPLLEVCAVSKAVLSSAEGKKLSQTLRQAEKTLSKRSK
# [8] = target: T4, Tyrosyl-tRNA synthetase, putative (Trypanosoma cruzi (strain CL Brener)); test: Trypanosoma cruzi tyrosyl tRNA synthetase (TcYRS) SOP; assay type: functional; conditions: 30 µM
# [9] = target: Chromo domain-containing protein 1 (Saccharomyces cerevisiae (strain ATCC 204508 / S288c) (Baker's yeast)) (UniProt P32657); test: ScCHD-1 Enzyme Inhibition Assay; assay type: functional; conditions: 30 µM; further: in the data most compounds retested in dose-response had high values
# Sequence of Chromo domain-containing protein 1 (Saccharomyces cerevisiae (strain ATCC 204508 / S288c) (Baker's yeast)) (P32657 whole entry, the tested form may be a part): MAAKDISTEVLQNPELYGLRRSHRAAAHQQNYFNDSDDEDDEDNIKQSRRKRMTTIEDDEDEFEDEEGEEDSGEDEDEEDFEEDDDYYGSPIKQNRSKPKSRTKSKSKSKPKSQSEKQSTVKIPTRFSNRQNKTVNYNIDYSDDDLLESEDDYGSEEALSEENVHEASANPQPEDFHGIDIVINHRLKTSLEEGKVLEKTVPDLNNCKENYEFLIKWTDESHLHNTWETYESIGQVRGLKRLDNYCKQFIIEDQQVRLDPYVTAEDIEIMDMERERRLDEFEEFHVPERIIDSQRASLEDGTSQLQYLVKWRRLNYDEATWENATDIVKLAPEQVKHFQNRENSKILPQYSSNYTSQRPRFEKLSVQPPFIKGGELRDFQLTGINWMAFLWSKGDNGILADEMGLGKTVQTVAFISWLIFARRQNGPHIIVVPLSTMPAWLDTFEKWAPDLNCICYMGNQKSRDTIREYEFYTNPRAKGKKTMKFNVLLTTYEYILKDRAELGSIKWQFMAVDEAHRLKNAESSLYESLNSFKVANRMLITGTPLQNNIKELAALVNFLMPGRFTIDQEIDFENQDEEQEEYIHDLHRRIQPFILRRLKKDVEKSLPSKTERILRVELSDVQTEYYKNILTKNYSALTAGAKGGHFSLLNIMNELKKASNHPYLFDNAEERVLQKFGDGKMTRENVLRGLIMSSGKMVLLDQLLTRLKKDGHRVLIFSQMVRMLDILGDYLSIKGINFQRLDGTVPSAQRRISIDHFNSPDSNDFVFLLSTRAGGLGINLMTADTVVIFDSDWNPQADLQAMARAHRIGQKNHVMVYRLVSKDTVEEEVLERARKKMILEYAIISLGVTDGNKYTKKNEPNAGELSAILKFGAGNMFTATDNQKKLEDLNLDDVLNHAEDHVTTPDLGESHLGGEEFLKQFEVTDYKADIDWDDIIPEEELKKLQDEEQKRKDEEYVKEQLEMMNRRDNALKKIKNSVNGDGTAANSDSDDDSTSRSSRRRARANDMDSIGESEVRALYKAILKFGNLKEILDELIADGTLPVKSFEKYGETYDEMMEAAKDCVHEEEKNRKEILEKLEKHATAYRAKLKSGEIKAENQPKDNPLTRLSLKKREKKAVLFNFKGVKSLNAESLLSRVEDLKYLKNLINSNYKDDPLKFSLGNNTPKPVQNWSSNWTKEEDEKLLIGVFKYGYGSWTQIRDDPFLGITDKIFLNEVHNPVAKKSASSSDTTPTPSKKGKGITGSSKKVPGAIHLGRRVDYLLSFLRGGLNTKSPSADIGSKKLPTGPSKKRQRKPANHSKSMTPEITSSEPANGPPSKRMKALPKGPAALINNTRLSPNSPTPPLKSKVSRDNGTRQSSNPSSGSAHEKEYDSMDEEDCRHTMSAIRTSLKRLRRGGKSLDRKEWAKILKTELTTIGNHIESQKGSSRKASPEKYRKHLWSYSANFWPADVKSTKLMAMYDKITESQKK
# Sequence of Sialic acid-binding Ig-like lectin 9 (Homo sapiens) (Q9Y336 whole entry): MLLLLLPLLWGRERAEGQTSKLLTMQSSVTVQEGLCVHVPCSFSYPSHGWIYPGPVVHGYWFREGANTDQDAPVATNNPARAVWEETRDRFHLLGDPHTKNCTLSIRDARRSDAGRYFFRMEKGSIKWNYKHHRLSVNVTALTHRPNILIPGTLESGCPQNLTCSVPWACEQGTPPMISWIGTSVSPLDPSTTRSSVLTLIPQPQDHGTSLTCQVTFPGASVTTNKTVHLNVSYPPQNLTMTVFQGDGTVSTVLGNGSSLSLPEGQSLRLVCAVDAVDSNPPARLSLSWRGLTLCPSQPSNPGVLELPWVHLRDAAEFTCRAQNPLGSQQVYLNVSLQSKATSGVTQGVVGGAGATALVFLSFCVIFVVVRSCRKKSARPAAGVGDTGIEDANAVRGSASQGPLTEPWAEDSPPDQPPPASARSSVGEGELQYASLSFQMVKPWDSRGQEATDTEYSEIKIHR
# Sequence of Protein translocase subunit SecA (Escherichia coli (strain K12)) (P10408 whole entry): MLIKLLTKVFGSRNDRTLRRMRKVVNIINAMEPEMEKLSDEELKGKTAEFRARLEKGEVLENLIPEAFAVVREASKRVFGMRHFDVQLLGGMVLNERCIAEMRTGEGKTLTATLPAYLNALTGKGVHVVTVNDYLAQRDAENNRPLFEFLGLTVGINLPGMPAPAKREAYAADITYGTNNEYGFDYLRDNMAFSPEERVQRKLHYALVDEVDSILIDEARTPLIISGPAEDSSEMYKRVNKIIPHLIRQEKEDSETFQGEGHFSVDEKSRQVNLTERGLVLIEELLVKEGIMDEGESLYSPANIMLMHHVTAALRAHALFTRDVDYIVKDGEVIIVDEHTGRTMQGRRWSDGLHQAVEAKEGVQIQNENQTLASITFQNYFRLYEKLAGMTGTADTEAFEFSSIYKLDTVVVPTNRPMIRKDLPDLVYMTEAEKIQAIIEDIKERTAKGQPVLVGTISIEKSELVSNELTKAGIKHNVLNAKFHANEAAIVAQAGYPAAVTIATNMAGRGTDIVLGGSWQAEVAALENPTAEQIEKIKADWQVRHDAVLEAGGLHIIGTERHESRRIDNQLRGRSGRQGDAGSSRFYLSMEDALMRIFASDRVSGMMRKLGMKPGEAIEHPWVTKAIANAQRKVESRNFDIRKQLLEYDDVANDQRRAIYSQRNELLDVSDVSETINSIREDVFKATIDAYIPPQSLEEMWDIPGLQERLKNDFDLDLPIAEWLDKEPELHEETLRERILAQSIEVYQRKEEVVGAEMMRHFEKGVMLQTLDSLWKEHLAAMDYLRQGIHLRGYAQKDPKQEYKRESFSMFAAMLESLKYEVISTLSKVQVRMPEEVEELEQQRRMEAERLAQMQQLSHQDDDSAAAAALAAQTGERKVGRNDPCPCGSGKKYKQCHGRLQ
SMILES,Percent Effect [1] [%],Percent Effect [2] [%],Percent Effect [3] [%],Percent Effect [4] [%],Percent Effect (Trypanosoma cruzi) [%],Percent Effect [5] [%],Percent Effect [6] [%],Percent Effect (Homo sapiens) [%],Percent Effect [7] [%],Percent Effect [8] [%],Percent Effect [9] [%]
COc1cccc(CNC(=O)N2CCN(Cc3cc(C)on3)CC2)c1,-1.41,15.2,-1.11,-7.32,-6.33,0.38,1.39,25.8,5.42,11.4,-5.16
Cc1ccc2c(c1)CN(C(=O)c1ccccc1F)C(CN(C)C)CO2 (stereo unspecified),-0.708,12.2,14.3,-7.4,-5.73,-4.41,11.7,0.0165,1.07,3.9,-10
CCOc1ccccc1CSc1nnc(CC2CCS(=O)(=O)C2)n1C (stereo unspecified),-2.9,2.7,-1.67,1.02,-3.42,1.74,9.19,5.04,3.23,11.1,-8.57
Cc1nn(C)c(C)c1C1CCCN1Cc1nc(C)c2ccccc2n1 (stereo unspecified),-3.55,3.8,1.88,-0.0747,1.74,1.94,2.06,-6.74,20.8,25.3,-22.5
CC(=O)NCCc1cc(N2CCN(C(C)=O)CC2)nc(C2CC2)n1,2.03,-6.76,10.3,-0.0242,-3.75,1.16,9.36,7.59,2.15,-1.3,-3.42
CC(C)c1nnc2n1CCN(CC(=O)N1CCc3ccccc3C1)C2,-3.76,2.63,-2.4,1.05,6.01,-1.53,-0.167,5.07,7.35,9.76,-9.88
O=C(NCC1(N2CCOCC2)CCSC1)Nc1ccc(F)cc1 (stereo unspecified),0.856,5.41,-4.15,1.34,0.193,-2.86,17.9,-10.2,5.82,9.76,-1.18
Cc1cnc(CN2CCOC(CNc3cccnn3)C2)cn1 (stereo unspecified),0.476,-7.79,-0.781,0.564,-6.74,8.54,0.676,17.9,0.971,-2.44,-5.93
COc1ccc(Nc2nc3c(C)nn(C)c3c(=O)n2C)c(OC)c1,-1.13,15.6,-2.05,14.5,6.79,-12.4,10.3,0.301,8.6,18.5,-5.3
CC(C)(C)c1ccc(C2(C(=O)NCCCS(C)(=O)=O)CC2)cc1,-2.57,7.79,1.11,4.51,-7.77,-1.38,7.16,0.292,1.07,6.17,-0.462
CC(C)c1nc(CN(C)C2CCN(Cc3nc(C4CC4)no3)C2)no1 (stereo unspecified),4.92,11,-9.72,4.44,-8.42,1.36,18.8,22.3,3.23,10,-6.06
COCC(O)CNC(=O)c1cnc(-c2ccccc2)nc1O (stereo unspecified),2.38,8.11,-5.21,5.6,3.28,-0.476,8.97,13.5,8.99,19.5,-0.825
Cc1cc(-c2cnc(NC3CCCC3)nc2-c2ccoc2C)on1,-2.76,14.9,65.2,4.01,0.395,-0.696,5.77,14.7,6.45,3.9,-16
O=C1CC[C@H]2[C@H](CCN2C(=O)C2CCCO2)N1Cc1ccncc1 (stereo partly specified),-2.88,22.7,-8.21,-5.26,2.36,-8.63,14.1,12.9,1.06,7.69,-8.01
CN(Cc1cnccn1)C(=O)c1ccnc(OC2CCC2)c1,2.54,-2.7,1.16,4.85,0.193,1.43,1.9,4.71,-0.529,4.88,8.01
CC(C)Cc1ccc(S(=O)(=O)Nc2ccc(=O)n(C)c2)cc1,-3.52,25.3,-59.7,-2.55,3.31,0,15.5,69,6.4,21.5,-7.97
CC(Cn1ccnc1)NC(=O)NCCc1ccc2c(c1)OCCO2 (stereo unspecified),-3.57,18.2,-10.2,-0.77,-10.1,0.712,15.7,31.7,4.85,2.44,-8.39
CC(C)CS(=O)(=O)CC(=O)N(C)Cc1ccc(OC(F)F)cc1,-4.46,2.7,4.52,-5.18,-1.74,0.476,15.2,12.9,-0.529,9.76,-2.02
N#Cc1cc(NS(=O)(=O)c2ccc(C(=O)O)cc2F)ccc1F,-2.74,-13.5,-2.89,0.735,-0.472,4.41,-3.24,-0.301,0.493,1.24,-0.823
O=C(NCCN1CCOCC1)NCC(O)c1cccc(F)c1 (stereo unspecified),-4.85,16.2,-10.5,13.6,5.75,-6.01,4.68,10.8,5.42,11.1,-10.8
Cc1cc2c(=O)n3c(nc2s1)CCN(Cc1ccncc1)CC3,2.21,4.05,13.8,-10.1,-4.94,5.8,4.21,19.7,3.23,9.09,-10.3
